Assay type in all cases: functional
In experiment [1] the target is Solute carrier family 2, facilitated glucose transporter member 1 (Homo sapiens) (UniProt P11166). The experiment in a line: ST_JUDE_LEISH: Cytotoxicity at 2uM final concentration against transgenic Leishmania Mexicana promastigotes LmGLUT1 that are glucose transport deficient and complemented with the human glucose transporter GLUT1. Activity is measured by DNA content using SYBR green in vitro.

Experiment [2] deals with Hexose transporter 1 (Plasmodium falciparum) (UniProt O97467). The experiment in a line: ST_JUDE_LEISH: Cytotoxicity at 2uM final concentration against transgenic Leishmania Mexicana promastigotes LmPfHT that are glucose transport deficient and complemented with the Plasmodium falciparum hexose transporter. Activity is measured by DNA content using SYBR green in vitro.
Experiment [3] addresses Glucose transporter (Leishmania mexicana) (UniProt O61059). The experiment in a line: ST_JUDE_LEISH: Cytotoxicity at 2uM final concentration against transgenic Leishmania Mexicana promastigotes LmGT2 that are glucose transport deficient and complemented with the L. Mexicana glucose transporter 2. Activity is measured by DNA content using SYBR green in vitro.

Here are results for 36 molecules from ChEMBL document CHEMBL3433997, “St. Jude Leishmania screening dataset” (2016).

By inhibition is commonly meant the change of the read-out against control, counted positive when it falls.

Chain of Solute carrier family 2, facilitated glucose transporter member 1 (Homo sapiens) (P11166 whole entry): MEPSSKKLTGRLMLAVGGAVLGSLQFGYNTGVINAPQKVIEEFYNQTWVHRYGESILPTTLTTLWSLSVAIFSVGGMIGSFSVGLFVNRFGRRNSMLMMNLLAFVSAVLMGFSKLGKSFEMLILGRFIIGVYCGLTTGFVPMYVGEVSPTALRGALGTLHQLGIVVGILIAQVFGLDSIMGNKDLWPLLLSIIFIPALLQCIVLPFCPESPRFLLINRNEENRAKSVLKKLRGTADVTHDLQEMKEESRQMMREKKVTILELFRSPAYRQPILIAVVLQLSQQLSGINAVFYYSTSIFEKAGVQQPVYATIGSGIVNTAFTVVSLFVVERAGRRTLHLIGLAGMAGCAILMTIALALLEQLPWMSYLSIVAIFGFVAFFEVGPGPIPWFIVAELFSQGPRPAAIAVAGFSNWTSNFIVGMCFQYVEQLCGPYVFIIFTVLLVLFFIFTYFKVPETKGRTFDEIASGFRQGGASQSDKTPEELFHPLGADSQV

Turning to `O=C(NCc1ccccc1F)c1ccc(N2CCC(NCc3cccc(-n4cccn4)c3)CC2)cc1`, the inhibition in experiment [1] is -0.13%; in experiment [2], 3.43%; in experiment [3], -1.93%.

In the case of `CC(=O)Oc1cc(C)ccc1C1CCN(CCCCNC(=O)c2ccc(NC(=O)c3ccc(Cl)cc3)cc2)CC1`, the inhibition in experiment [1] came out at 1.6%; in experiment [2], 1.07%; in experiment [3] it was 1.52%.

Take `FC(F)(F)c1cnc(Sc2nnc(-c3ccncc3)o2)c(Cl)c1`: the inhibition was -0.19% in experiment [1], -5.1% in experiment [2] and 9.49% in experiment [3].

Regarding `CC(C)(CNCc1ccccc1)c1nc(-c2ccc(Cl)c(O)c2)c(-c2ccncc2)[nH]1`, the inhibition came out at 4.28% in experiment [1], 4.73% in experiment [2] and 3.53% in experiment [3].

Consider `N=C(N)c1cccc(-c2cc(-c3cccc(C(=N)N)c3)on2)c1`, for which the inhibition in experiment [1] is 0.92%; in experiment [2], 2.23%; in experiment [3], -0.32%.

For `Nc1ncnc2c1ncn2C(CO)Cc1ccc(O)cc1` (stereo not drawn), the figures for the inhibition in experiment [1], in experiment [2] and in experiment [3] were 9.32%, 6.45% and 8.36%, respectively.

Take `O=C(Nc1cc(C(F)(F)F)cc(C(F)(F)F)c1)N1CCC(CCN2CCC(c3c[nH]c4ccccc34)CC2)CC1`: the inhibition in experiment [1] turned out to be 5.87%; in experiment [2] it was 4.12%; in experiment [3] it was 4.71%.

Consider `CCN(CC)CCN(Cc1ccc(-c2ccc(C(F)(F)F)cc2)cc1)C(=O)Cn1c(CCc2cc(F)c(F)cc2F)nc(=O)c2ccccc21`, for which the inhibition in experiment [1] stood at 13.6%; in experiment [2] it was 12.3%; in experiment [3], 12.8%.

`Cc1cc(NC2CCCC2)nc(Nc2ccccc2F)n1`: the results for the inhibition in experiment [1], in experiment [2] and in experiment [3] were 11.8%, 4.74% and 2.95%, respectively.

For the molecule `CN(C)CCC1CCN(CCS(=O)(=O)c2cccc(Nc3ccc(-c4cccc(F)c4)cn3)c2)CC1`, the inhibition was -0.27% in experiment [1], 3.28% in experiment [2] and 3.78% in experiment [3].

Turning to `ON=C1CCc2cc(-c3cc(-c4ccc(OC5CCNCC5)cc4)oc3-c3ccncc3)ccc21`, the inhibition is 1.43% in experiment [1], 3.53% in experiment [2] and -0.04% in experiment [3].

For the molecule `NC1CCN(Cc2ccc(-c3ccc(-c4nc5ccccc5[nH]4)cc3)cc2)C1` (stereo not drawn), the values for the inhibition in experiment [1], in experiment [2] and in experiment [3] were 12.9%, 10.4% and 5.07%, respectively.

In the case of `CC(C)Cn1cc(C2CCN(CCN3CCC(CNC(=O)c4ccc(-c5ccc(C#N)cc5)cc4)CC3)CC2)c2ccccc21`, the inhibition in experiment [1] is 2.71%; in experiment [2], 5.31%; in experiment [3] it was 2.53%.

Take `Cc1ccc(CNc2ccc3ncc(-c4cccc(C(=O)NCCN(C)C)c4)n3n2)c(C)c1`: the inhibition turned out to be 5.82% in experiment [1], 5.31% in experiment [2] and 4.49% in experiment [3].

Consider `O=C(NCC1CCCCC1)c1cc(=O)c2ccccc2o1`, for which the inhibition in experiment [1] turned out to be 8.02%; in experiment [2] it was 10.2%; in experiment [3], 11.7%.

Regarding `Cc1ccc(-c2cc(C(=O)Nc3ccc(S(=O)(=O)N4CCOCC4)cc3)[nH]n2)c(O)c1C`, the inhibition in experiment [1] is 4%; in experiment [2], 0.56%; in experiment [3], -1.4%.

In the case of `O=C(/C=C/c1ccc(Cl)c(Cl)c1)NCCCCCN1CCC(c2c[nH]c3ccc(O)cc23)CC1`, the inhibition in experiment [1] worked out at 2.16%; in experiment [2], 1.31%; in experiment [3], 1.25%.

For `COc1ccc2[nH]c(/C=C/c3cccc4ccc(C)nc34)nc2c1`, the values for the inhibition in experiment [1], in experiment [2] and in experiment [3] were 2.88%, 2.44% and 0.69%, respectively.

As to `c1ccc(COc2ccc(Nc3ncnc4cnc(-c5ccc(CNc6cccnc6)o5)cc34)cc2)cc1`, the inhibition worked out at 3.94% in experiment [1], 3.46% in experiment [2] and 0.83% in experiment [3].

`CN1CCN(Cc2ccc(-c3ccc4c(Nc5cc(O)c(F)cc5Cl)ccnc4c3)o2)CC1`: the inhibition in experiment [1] was 4.84%; in experiment [2] it was 2.61%; in experiment [3], 2.56%.

As for `CCc1c(C(=O)NC2CCC(N3CCC(c4ccccc4C)CC3)CC2)[nH]c2ccc(Br)cc12` (stereo not drawn), the values for the inhibition in experiment [1], in experiment [2] and in experiment [3] were 5.69%, 5.55% and 3.97%, respectively.

Consider `COc1ccc2nccc([C@@H](O)CN3CCC(NCc4ccc5nsnc5c4)CC3)c2c1`, for which the inhibition in experiment [1] is 0.12%; in experiment [2], -1.13%; in experiment [3] it was -0.38%.

Regarding `C=CCn1c(SCC(=O)Nc2cc(C)ccc2OC)nc2sc(C)cc2c1=O`, the inhibition in experiment [1] is 4.32%; in experiment [2], 3.15%; in experiment [3] it was 2.13%.

As for `COc1ccc(CN2CCC(Oc3cccc(NC(=O)c4ccc(C(F)(F)F)cc4)c3)CC2)cc1`, the inhibition in experiment [1] is 0.69%; in experiment [2], 1.18%; in experiment [3] it was 3.45%.

In the case of `COc1ccc(F)cc1-c1ccc(C(=O)N2CCCN(c3ccc(C(F)(F)F)cn3)CC2)cc1`, the inhibition amounted to 2.4% in experiment [1], 1.75% in experiment [2] and 4.03% in experiment [3].

With `CC(C)N1CCC(N(Cc2ccc(-c3ccc(C(F)(F)F)cc3)cc2)C(=O)Cn2c(SCc3cccc(F)c3F)cc(=O)c3ccccc32)CC1`, the inhibition in experiment [1] is -0.18%; in experiment [2], 1.73%; in experiment [3], 0.55%.

Take `CO/C(=C\C=C\c1cc2cc(Cl)c(Cl)cc2[nH]1)C(=O)NCCCN1CCN(c2cccc(OC)c2)CC1`: the inhibition in experiment [1] is 8.59%; in experiment [2], 8.04%; in experiment [3], 9.1%.

For `CCOc1cc(Cc2cnc(N)nc2N)cc(OC)c1OC`, the inhibition was -1.63% in experiment [1], -0.5% in experiment [2] and -0.04% in experiment [3].

With `CC(C)(CNCc1ccc(OC(F)(F)F)cc1)c1nc(-c2ccc(Cl)c(O)c2)c(-c2ccncc2)[nH]1`, the inhibition is -0.48% in experiment [1], 0.11% in experiment [2] and 6.94% in experiment [3].

Consider `COc1cccc(C(=O)Nc2nc3c(s2)CCN(Cc2ccccc2N2CCNCC2)CC3)c1`, for which the inhibition in experiment [1] was 12.3%; in experiment [2], 13.7%; in experiment [3] it was 10.7%.

For the molecule `CN(C)CCOc1ccc(-c2cc(-c3ccnc(N)n3)c(-c3ccc(Cl)c(O)c3)o2)cc1`, the values for the inhibition in experiment [1], in experiment [2] and in experiment [3] were 1.34%, 1.5% and 2.71%, respectively.

With `N#Cc1ccc(CN2CCCN(Cc3cccc(NC(=O)c4cc5ccccc5s4)c3)CC2)cc1`, the inhibition in experiment [1] was -0.46%; in experiment [2], -0.58%; in experiment [3], -1.54%.

`CCc1c(CCNCCCCCCNCCc2ccc(OC)cc2)ccc(OC)c1OC`: the inhibition amounted to 5.63% in experiment [1], 5.5% in experiment [2] and 5.8% in experiment [3].

In the case of `FC(F)(F)Oc1ccc(-c2cnc3ccc(NCc4ccncc4)nn23)cc1`, the inhibition was 2.41% in experiment [1], 3.58% in experiment [2] and -1.87% in experiment [3].

As to `O=C(Nc1ccc(-c2nc3ccccc3[nH]2)cc1)c1ccc(N2CCCC2)c([N+](=O)[O-])c1`, the inhibition worked out at 0.71% in experiment [1], 2.01% in experiment [2] and 1.2% in experiment [3].

Consider `OCCN1CCN(Cc2ccc(-c3cccc(-c4nc5cc(C(F)(F)F)ccc5[nH]4)c3)cc2)CC1`, for which the results for the inhibition in experiment [1], in experiment [2] and in experiment [3] were 7.65%, 7.08% and 7.33%, respectively.
